Screening data: PubChem, Johns Hopkins Ion Channel Center
The list is not random: actives were taken first. Their share in the collection is about 3.5%.
ANO1 activ: activators or potentiators of mouse TMEM16A chloride channel; Q8BHY3; HEK293 TMEM16A/YFP-H148Q/I152L, iodide quench fluorescence; hits give low values; B-score at 10 µM; 340,000 compounds, 0.3% hits; AID 623877;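 active = fluorescence-ratio B-score plate-corrected deviation score at least 3 library SD below zero, with starting fluorescence score within 5 deviations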;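 note: channel opened by trigger with iodide after compound preincubation; score built on the fluorescence ratio of max minus min over baseline; more negative score means more quench and so TMEM16A activation or potentiation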
Kir21 inh: Kir2.1 (mouse) channel inhibition | HEK293-Kir2.1, FluxOR thallium flux fluorescence; hits give low values | 310,000 compounds, 0.85% hits | AID 1672 | B-score at 10 µM | P35561;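 active = fluorescence ratio B-score at or below minus 3 SD of library scores, with starting-brightness B-score within 2 SD, cut at about -4.2 in these data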;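 note: channel flux triggered by added potassium and thallium sulfate stimulus; B-score of peak minus minimum fluorescence over baseline after thallium stimulus; more negative B-score means stronger Kir2.1 block with less thallium influx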
KCNK3 inh: human KCNK3 channel inhibition, primary screen; O14649; CHO-KCNK3 thallium flux, FluxOR fluorescence; hits give low values; B-score at 10 µM; 340,000 compounds, 0.84% hits; AID 602410;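 active = B-score under library mean minus 4 SD, starting fluorescence ratio at most library mean plus 5 SD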;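 note: more negative B-score means stronger inhibition of thallium flux through KCNK3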
TMEM16A inh: blocks the mouse calcium-activated chloride channel TMEM16A. Q8BHY3. HEK293 TMEM16A/YFP iodide influx fluorescence, ionomycin. normalized B-score (activity score, 25-100; higher = stronger inhibition) at 10 µM. 310,000 compounds, 1.2% hits;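 active = ratio plate-corrected score three or more library SD toward inhibition, starting fluorescence score within five deviations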;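 note: score derived from kinetic fluorescence span divided by baseline fluorescence per well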
KCNK9 block: blocks the human KCNK9 two-pore domain potassium channel; Q9NPC2; HEK293 KCNK9, FluxOR thallium flux fluorescence; hits give low values; B-score at 10 µM; 310,000 compounds, 1.2% hits; AID 488922;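 active = ratio B-score over 3 SD below the library mean, with starting fluorescence within 5 SD of its mean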;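 note: negative B-score means less thallium flux so channel inhibition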
Target sequence (Q9NPC2 whole entry, looked up, the tested form may be a part): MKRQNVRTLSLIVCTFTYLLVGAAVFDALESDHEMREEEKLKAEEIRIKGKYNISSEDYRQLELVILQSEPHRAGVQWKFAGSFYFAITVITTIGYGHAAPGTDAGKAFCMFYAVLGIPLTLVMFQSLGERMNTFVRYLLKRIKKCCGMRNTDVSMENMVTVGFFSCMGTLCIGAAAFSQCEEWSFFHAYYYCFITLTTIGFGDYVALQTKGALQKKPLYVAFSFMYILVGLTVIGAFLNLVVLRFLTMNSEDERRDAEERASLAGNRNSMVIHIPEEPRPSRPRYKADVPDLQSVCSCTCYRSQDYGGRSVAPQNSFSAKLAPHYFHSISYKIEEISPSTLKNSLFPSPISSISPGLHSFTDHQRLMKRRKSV
A number is an active result; n = inactive; x = no result given.

SMILES	ANO1 activ	Kir21 inh	KCNK3 inh	TMEM16A inh	KCNK9 block
Oc1cc(CNC2CCCCC2)c(O)cc1CNC1CCCCC1	n	x	n	x	x
O=S(=O)(c1ccc(Cl)nc1)N1CCN(Cc2ccc3c(c2)OCO3)CC1	n	n	n	n	n
COc1cccc(NS(=O)(=O)c2ccc(S(=O)(=O)N3CCCC3)cc2)c1	n	x	n	x	x
COc1ccc(C2/C(=C(\O)c3ccc4c(c3)CC(C)O4)C(=O)C(=O)N2Cc2cccnc2)c(OC)c1 (configuration not stated)	n	n	n	n	n
CC1CCCC(NC(=O)c2cccc(S(=O)(=O)N3CCCCC3)c2)C1C (configuration not stated)	n	n	n	n	n
CC(C)(C)c1ccc(/C=C(\C#N)C(=O)NC2CC2)cc1	n	n	n	n	n
Cc1ccc(N2CCN(C(=O)CNS(=O)(=O)c3ccc(Br)s3)CC2C)cc1 (configuration not stated)	n	n	n	100	n
COc1ccc(NC(=O)CN2C(=O)COc3ccccc32)cc1OC	n	n	n	n	n
Cc1ccc(CNC(=O)c2ccc(N3CCC4(CC3)CC(c3ccccc3)=NO4)c(NC(=O)c3ccc(Cl)c([N+](=O)[O-])c3)c2)cc1	n	n	n	n	n
Cc1cccc2nc(CSCc3ccco3)cn12	n	n	n	n	n
O=C(CN1CCOCC1)Nc1ccccc1Sc1ccccc1	n	-6.3	n	n	n
CCC(C)(C)NC(=O)COc1ccc(C(=O)c2ccccc2)cc1	n	n	n	25	n
Cc1onc(-c2ccccc2)c1C(=O)NNC(=S)NC(=O)c1ccc(Cl)cc1Cl	n	n	n	100	n
O=C1NC(=S)/C(=C\c2ccc(-c3ccccc3Cl)o2)S1	-5.8	n	n	n	n
Cc1cc(C)c(S(=O)(=O)NCCc2ccccc2)c(C)c1	n	-10.1	n	n	n
CCOC(=O)c1ccc(NC(=O)CN2C(=O)CSC(C)C2=O)cc1 (configuration not stated)	n	n	n	n	n
Cn1c(SCC(=O)N2CCc3ccccc32)nnc1-c1ccc(S(=O)(=O)N2CCCC2)cc1	n	n	n	n	n
COC(=O)c1c(NC(=O)Cn2nc(C(F)F)cc2C(F)F)sc(C)c1C	n	n	n	n	n
O=c1cc(O)nc(SCc2ccccc2)n1-c1ccc(Cl)cc1	n	n	n	n	n
CC(C)(C)c1ccccc1OCCCCCn1ccnc1	n	-7.4	n	n	n
Cc1cccc(NC(=O)CSc2nnc(-c3ccccc3Br)o2)c1C	n	n	n	n	n
CCCN(CCC)C(=O)C(c1ccccc1)C1(O)CCCCC1 (configuration not stated)	n	x	-8.9	x	x
Cc1ccccc1Cn1ccc(=NCc2ccccc2)cc1	x	-5.5	x	n	n
CCOC(=O)c1c(C)[nH]c(C(=O)CN(C)CC(=O)Nc2ccccc2Cl)c1C	n	x	-11	x	x
Cc1ccc(N2NC(=O)/C(=C\c3cc4c(cc3[N+](=O)[O-])OCO4)C2=O)cc1C	n	-6.5	n	n	n
SMILES	ANO1 activ	Kir21 inh	KCNK3 inh	TMEM16A inh	KCNK9 block
COc1ccc(CCNC(=O)[C@H](C)N2C(=O)N3CCc4c([nH]c5ccccc45)[C@@]3(C)C2=O)cc1	n	n	n	n	n
C/C(=N\Nc1nc(C)c(C)s1)c1ccc([N+](=O)[O-])cc1	-21	n	n	n	n
CCCN(CCC)C(=O)CSc1nc2n[nH]c(C)c2c(=N)n1-c1ccc(OCC)cc1	n	n	n	n	n
CC(C)c1ccc(NC(=O)C2CC(=O)N(C3CCCC3)C2)cc1 (configuration not stated)	n	n	n	n	n
Cc1ccc2nc(-c3ccncc3)cc(-c3ccccc3)c2c1	n	n	n	n	n
CCc1ccc(C(C)NC(=S)NC2CCCCC2)cc1 (configuration not stated)	n	n	n	n	n
Cc1cc(C(=O)Nc2cccc3ccccc23)co1	n	n	n	n	n
CCOc1cc(C)c(Cl)cc1S(=O)(=O)NCc1ccc2c(c1)OCO2	n	-6.56	n	n	n
CCN(CC)S(=O)(=O)c1cc([N+](=O)[O-])ccc1NNC(=O)Nc1ccc(F)cc1	n	n	n	n	n
CCN(CC)c1nc2ccccc2c(N)c1-c1ccccc1	n	-5.14	n	n	n
O=C1/C(=C/c2ccccc2F)SC(=S)N1CCC(=O)N1CCCCC1CCO (configuration not stated)	n	n	n	n	n
N=c1sccn1CC(=O)Nc1ccccc1Sc1ccccc1	n	-4.8	n	n	n
O=C(CCS(=O)(=O)c1ccccc1)Nc1nc(-c2cccs2)cs1	-7.9	n	n	n	n
Clc1ccc(SCc2cc(Cl)nc(-c3ccccc3)n2)cc1	n	n	n	n	-6.7
O=c1c2ccccc2nc(COc2ccccc2)n1/N=C/c1cc([N+](=O)[O-])ccc1O	n	n	n	100	n
O=S(=O)(N/N=C1/CC(c2ccccc2)Oc2ccccc21)c1ccc(Br)cc1 (configuration not stated)	n	n	n	25	n
CCOc1ncccc1C(=O)NCC(c1ccco1)N1CCCCC1 (configuration not stated)	n	x	n	x	x
O=C(c1ccc(OC2CCN(Cc3ccc(F)cc3)CC2)cc1)N1CCCC1	n	-4.2	n	n	n
CN(CC(=O)Nc1ccccc1Cl)C1CCS(=O)(=O)C1 (configuration not stated)	n	x	n	x	x
N#CC(C#N)=C1C=CC=CN1/C(=C\c1ccco1)C(=O)c1ccc(Br)cc1	n	x	n	n	x
Cc1csc(=O)n1CC(=O)OCC(=O)NC(C)c1ccc(F)cc1 (configuration not stated)	n	x	n	x	x
Cc1sc(NC(=O)CSc2nnc(N)s2)c(C#N)c1C	n	n	n	n	n
O=C(c1cccc(Cl)c1)C1CCCN(C(=O)c2ccc3c(c2)OCO3)C1 (configuration not stated)	n	-4.8	n	n	n
Cc1ccc(C(=O)N2[C@@H]3CN(C)C(=O)[C@@]2(Cc2ccccc2)[C@H]2C(=O)N(Cc4ccccc4)C(=O)[C@@H]32)cc1	n	x	n	x	x
COCCNC(=S)N1CCC(c2nc(-c3ccc(N(C)C)cc3)no2)CC1	n	n	n	n	n
Cc1csc2nc(CSc3nncn3-c3ccccc3)c(Br)n12	n	n	n	n	n
COc1cc(OC)c(OC)cc1CN1CCN(Cc2ccc(SC)cc2)CC1	n	-5.5	n	n	n
Cc1ccc(C23CC4CC(CC(NC(=O)NCCN(C)C)(C4)C2)C3)cc1	n	-4.3	n	n	n
CCC(C)(C)NC(=O)C(c1cccc(OC)c1)N(C(=O)CNC(=O)c1cccs1)c1cccnc1 (configuration not stated)	n	n	n	n	n
Cc1cc(SCC(=O)N/N=C/c2ccc(O)c(O)c2)nc2ccccc12	n	n	n	n	n
